A selection: hits, their analogues and other compounds. The true share with any hit is near 1.1%.
HTR5A ag – counter-screen for OPRM1-OPRD1 agonists: human HTR5A agonism; P47898; HTR5A agonist assay, luminescence, cell-based; activation, % at 9.3 µM; 340,000 tested, 0.61% active; AID 504692; in the data active = activation mostly above about 9.5%, no sharp cut-off; inactive = mostly below about 7.6%
Target sequence (P47898 whole entry, looked up): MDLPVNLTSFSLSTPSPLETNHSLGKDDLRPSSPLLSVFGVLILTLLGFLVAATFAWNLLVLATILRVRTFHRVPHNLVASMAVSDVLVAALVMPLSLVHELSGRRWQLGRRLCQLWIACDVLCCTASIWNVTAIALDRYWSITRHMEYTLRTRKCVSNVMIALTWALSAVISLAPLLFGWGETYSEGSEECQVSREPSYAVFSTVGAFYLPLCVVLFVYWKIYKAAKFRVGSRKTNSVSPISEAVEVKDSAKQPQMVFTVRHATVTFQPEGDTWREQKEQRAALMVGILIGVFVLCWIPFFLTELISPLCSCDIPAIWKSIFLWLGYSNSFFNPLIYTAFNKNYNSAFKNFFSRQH
OPRM1-OPRD1 inv – inverse agonists of human mu-delta opioid receptor heterodimerization. inhibition, % at 9.3 µM. cell-based MOR-DOR heterodimer luminescence, inverse agonism. AID 504357. 340,000 tested, 0.21% active; in the data active = inhibition above about 22%, passing the limit was not always enough
OPRM1-OPRD1 ag – agonists of human mu-delta opioid receptor heterodimerization; P35372+P41143; cells, OPRM1-OPRD1 heterodimerization, luminescence; activation, % at 9.3 µM; 340,000 tested, 0.3% active; AID 504326
HTR5A inv ag – counter-screen for OPRM1-OPRD1 inverse agonists: human HTR5A inverse agonism; P47898; HTR5A cell line, luminescence; inhibition, % at 9.3 µM; 340,000 tested, 0.083% active; in the data active = inhibition mostly above about 23%, no sharp cut-off; inactive = mostly below about 18%
OPRM1-D1 ag cf – OPRM1-OPRD1 heterodimer agonism, confirmation | shares compounds with OPRM1-OPRD1 ag | cells, MOR-DOR heterodimerization, luminescence complementation | activation, % at 9.3 µM | 830 tested, 45% active
HTR5A ag counter – HTR5A agonism, opioid heterodimer counter-screen. shares compounds with OPRM1-OPRD1 ag. HTR5A agonist counterscreen, cell luminescence. activation, % at 9.3 µM. 830 tested, 8% active; in the data active = activation above about 17%
Hits are given with their value; 0 = inactive; - = no result given; + = active, no number. Cut-off read from the data, not from the text of the source, unless noted: active = activation above about 18%; inactive = the rest.

SMILES	HTR5A ag	OPRM1-OPRD1 inv	OPRM1-OPRD1 ag	HTR5A inv ag	OPRM1-D1 ag cf	HTR5A ag counter
CN1[C@@H]2CCC[C@H]1CC(=O)C2	0	0	0	0	-	-
CCOC(=O)C1(CCc2ccccc2)CCN(Cc2cccc3cnccc23)CC1	0	0	0	0	-	-
CC(=O)O[C@]1(c2ccccc2)CCN(C)[C@H]2CCCC[C@@H]21	0	0	0	0	-	-
CC12CC[C@H]3[C@@H](CCC4(O)C[C@H](O)CCC34/C=N/NC(=O)c3ccccc3[N+](=O)[O-])C1(O)CCC2C1=CC(=O)OC1 (stereo partly drawn)	11	0	21	0	0	0
Cc1nc2c(=O)n(C)c(=O)nc-2n(C)n1	0	0	20	0	22	0
CCOC(=O)C1(CCc2ccccc2)CCN(Cc2cccc3c2OCO3)CC1	0	0	36	0	0	0
CCC1CN(C)CCC1(OC(C)=O)c1ccccc1 (stereo not drawn)	0	0	25	0	23	0
C[C@]12CCC3C(CC[C@H]4C[C@@H](O)CC[C@]34C)[C@H]1C=CC2=O (stereo partly drawn)	0	0	0	0	-	-
CC12CCC(O)CC1CCC1C2CCC2(C)C(C3=CC(=O)OC3)CCC12O (stereo not drawn)	33	0	93	0	0	0
Clc1ccc(COC(Cn2ccnc2)c2ccc(Cl)cc2Cl)cc1 (stereo not drawn)	0	0	0	0	-	-
C=CCN1C[C@@H](C)N(C(c2ccc(C(=O)N(CC)CC)cc2)c2cccc(OC)c2)C[C@@H]1C (stereo partly drawn)	0	-	-	0	-	0
CNc1ccc2nc3ccccc3[n+](C)c2c1	0	0	0	0	-	-
Cn1cnc(CCN)c1	0	0	0	0	-	-
COc1ccc2c(c1O)-c1c(OC)c(OC)cc3c1[C@H](C2)N(C)CC3	0	0	0	0	-	-
Clc1ccc(CSC(Cn2ccnc2)c2ccc(Cl)cc2Cl)cc1 (stereo not drawn)	0	0	+	0	0	0
C[C@H]1CC[C@@H]2[C@@H](C)[C@H]3[C@H](C[C@H]4[C@@H]5CC=C6C[C@@H](O[C@@H]7O[C@H](CO)[C@H](O)[C@H](O[C@@H]8O[C@H](CO)[C@@H](O)[C@H](O)[C@H]8O)[C@H]7O[C@@H]7O[C@@H](C)[C@H](O)[C@@H](O)[C@H]7O)CC[C@]6(C)[C@H]5CC[C@]34C)N2C1	0	0	0	0	-	-
Cc1ccc(-n2cc(CNC(C)Cc3cnccn3)c(-c3cccc(C)c3)n2)cc1 (stereo not drawn)	0	0	42	0	0	0
CCCN1CCc2cccc3c2[C@H]1Cc1ccc(O)c(O)c1-3	0	0	19	0	20	0
COC(=O)C1=C(c2c(C)noc2C)C[C@@H]2CC[C@H]1N2C(=O)NCCO	0	0	0	0	-	-
COC(=O)C1=C(c2cccc(OC)c2OC)C[C@@H]2CC[C@H]1N2C(=O)N1CCC(C)CC1	0	0	0	0	-	-
C[C@]12CC[C@H](O)C[C@H]1CC[C@@H]1[C@@H]2C[C@@H](O)[C@]2(C)[C@@H](C3=CC(=O)OC3)CC[C@]12O	34	0	69	0	40	30
Cc1cc(OCC(=O)N2CCC(C(N)=O)CC2)c2c3c(c(=O)oc2c1)CCCC3	0	0	0	0	-	-
COC1C(O)C(C)OC(OC2CCC3(C)C(CCC4C3C(O)CC3(C)C(C5=CC(=O)OC5)CCC43O)C2)C1O (stereo not drawn)	31	0	85	0	28	0
CN1CCN(C(=O)O[C@H]2c3nccnc3C(=O)N2c2ccc(Cl)cn2)CC1	0	0	0	0	-	-
Oc1c(Cl)cccc1Cc1cc(Cl)cc(Cl)c1O	0	0	0	0	-	-
CC(=O)OC1CC(OC2C(O)CC(OC3C(O)CC(OC4CCC5(C)C(CCC6C5CC(O)C5(C)C(C7=CC(=O)OC7)CCC65O)C4)OC3C)OC2C)OC(C)C1OC1OC(CO)C(O)C(O)C1O (stereo not drawn)	26	0	69	0	0	0
CCOC(=O)C1(CCc2ccccc2)CCN(Cc2csc(C(C)=O)c2)CC1	0	0	63	0	0	18
C[C@@H]1O[C@@H](O[C@H]2C[C@@H](O)[C@]3(CO)[C@@H]4C(CC[C@]3(O)C2)[C@@]2(O)CC[C@H](C3COC(=O)C3)[C@@]2(C)C[C@H]4O)[C@H](O)[C@H](O)[C@H]1O (stereo partly drawn)	0	0	73	0	0	0
